TRHR agonist = qHTS for Small Molecule Agonists and Allosteric Enhancers of Human TRH Receptor: Primary Screen for Agonists | Thyrotropin-releasing hormone receptor (Homo sapiens), P34981 | TRHR cells, calcium flux fluo-8, FDSS agonist mode | activation, % at 2 µM | 0.18% of 360,000 active; also: 0% is about no effect
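TRHR-expressing cells loaded with fluo-8 calcium dye; 23 nL library compound pin-transferred, kinetic FDSS fluorescence (Ex 480/Em 530) recorded about 180 s for agonist-induced calcium release, before a 10 nM TRH EC20 addition for potentiator mode.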
D1 antag = Antagonist of Human D 1 Dopamine Receptor: qHTS | D(1A) dopamine receptor (Homo sapiens), P21728 | HEK293 TREx D1 cells, calcium flux, dopamine EC80; hits give low values | 3.2% of 360,000 active | AID 504652, 2011 | activity change, negative = inhibition, % at 10 µM; in the data active = activity change below about -30%; also: % is scaled to controls: 0 for no effect and ±100 for the full control effect
Target sequence (P21728 whole entry, looked up): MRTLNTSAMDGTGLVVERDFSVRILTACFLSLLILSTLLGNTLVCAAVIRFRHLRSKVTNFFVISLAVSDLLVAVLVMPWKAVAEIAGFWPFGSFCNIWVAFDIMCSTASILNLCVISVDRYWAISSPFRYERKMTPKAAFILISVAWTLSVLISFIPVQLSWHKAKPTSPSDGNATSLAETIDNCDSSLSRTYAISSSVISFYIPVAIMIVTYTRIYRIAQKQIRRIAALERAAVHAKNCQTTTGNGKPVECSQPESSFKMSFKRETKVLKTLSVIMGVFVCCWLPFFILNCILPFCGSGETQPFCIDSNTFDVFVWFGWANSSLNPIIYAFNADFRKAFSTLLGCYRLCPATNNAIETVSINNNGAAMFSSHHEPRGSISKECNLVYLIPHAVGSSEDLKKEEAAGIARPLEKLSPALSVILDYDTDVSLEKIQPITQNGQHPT
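Cells carrying a force-coupled, tetracycline-inducible human D1 receptor report calcium flux. Each well gets a 10 s baseline, compound with 180 s monitoring, then an EC80 dopamine stimulus with a second 180 s kinetic read.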
TRHR PAM = qHTS for Small Molecule Agonists and Allosteric Enhancers of Human TRH Receptor: Primary Screen for Enhancers. Thyrotropin-releasing hormone receptor (Homo sapiens), P34981. TRHR cells, fluo-8 calcium fluorescence, EC20 TRH enhancement. enhancement, % at 2 µM. 0.66% of 360,000 active. AID 493056, 2011; in the data active = enhancement above about 30%; also: 0% is about no effect
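Enhancer read-out: after compound pinning and an initial kinetic agonist-mode read, an EC20 of TRH (10 nM final) was injected and fluo-8 calcium signal (Ex 480/Em 530) followed at 1 s/cycle for 100 cycles in TRHR-expressing cells.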
D1 potentiator = Potentiators of Human D1 Dopamine Receptor: qHTS. AID 504651, 2011. potentiation, % at 10 µM. HEK293 TREx D1 cells, calcium flux, dopamine EC20 potentiation. 0.036% of 360,000 active. D(1A) dopamine receptor (Homo sapiens), P21728; in the data active = potentiation above about 30%; also: 0% is about no effect
D1 ag = Allosteric Agonists of the Human D1 Dopamine Receptor: qHTS; HEK293 T-REx D1 cells, calcium flux, agonist mode; 1% of 360,000 active; D(1A) dopamine receptor (Homo sapiens), P21728; activation, % at 2 µM; also: 0% is about no effect
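Inducible HEK293 T-REx D1 cells, force-coupled to calcium signalling, were plated at 4000 cells/well with tetracycline and held overnight at 30 C. After no-wash calcium dye loading, compound-evoked calcium rise over 180 s flagged agonists.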
The depositor's hits bear a star; / = no result shown; ! = not confirmed by another sample. Hits are enriched below; roughly 4.6% of the tested compounds scored in any of these assays. Rule as the data show it, unless noted: active = activation above about 30%; inactive = the rest.

SMILES	TRHR agonist	D1 antag	TRHR PAM	D1 potentiator	D1 ag
CCOC(=O)N[C@H](Cc1c[nH]c2ccccc12)C(=O)Nc1cccc(Cl)c1	-1	-41*	2	-3	8
COc1ccc(-c2n(CC(=O)OC3CC(C)CCC3C(C)C)c3ccccc3[n+]2C)cc1 (stereo not given)	0	17	-4	6	3
C/C(=N\NC(=O)c1c(C)nc2ccccn12)c1ccccc1F	0	-30	-5	-7	6
Cc1ccc(-n2c(-c3nn(C)cc3Cl)n[nH]c2=S)cc1	2	28	31*	-4	3
Cc1cc(C(F)(F)F)nn1Cc1n[nH]c(=S)n1-c1cccc(Cl)c1	0	-32*	-3	-4	3
Cc1ccc(-c2cc(NC(=O)C(C)Oc3ccccc3F)on2)cc1 (stereo not given)	2	-20	8	-2	11
O=C(NCc1cn(-c2ccccc2)nc1-c1ccccc1)c1cccc([N+](=O)[O-])c1	0	-33*	-6	-10	2
Cc1ccc(S(=O)(=O)NCCc2cn3ccsc3n2)cc1	0	-73*	2	1	0
COc1ccc(NC(=O)c2cn3c4c(ccc(Cl)c4c2=O)OC(C)C3)cc1OC (stereo not given)	-1	16	50*	8	3
CC(C)CCN1C(=O)c2ccccc2CC1(C)C(=O)NC1CCCCC1 (stereo not given)	0	-4	8	-4	-1
Cc1ccccc1OCC(=O)N/N=C1\SCC(=O)N1Cc1ccccc1	-2	-43*	-3	-1	1
COc1ccc(/C=C/C(=O)c2ccc3c(c2)OCO3)c(OC)c1	0	7	-4	-7	9
Cc1cc(NC(=S)N(CCCN2CCN(C)CC2)Cc2ccco2)ccc1Cl	0	-31*	-7	0	9
Nc1cc(N)nc(CS)n1	0	-54*	-2	3	3
Cc1c(C(=O)N(Cc2ccccc2F)C2CCS(=O)(=O)C2)oc2ccc(F)cc12 (stereo not given)	1	0	9	1	5
Cc1ccc(NC(=O)c2ccc3c(c2)NC(=O)c2ccccc2S3)cc1	1	-23	6	-6	3
S=C(NCCc1c[nH]c2ccccc12)NC1CCCC1	1	-39*	-2	1	7
CCCNC(=S)NC1CC2CCCC(C1)N2Cc1ccc(F)cc1 (stereo not given)	1	-7	2	-3	7
COc1ccc(-c2nc(CN3CCC(C(=O)NCCCOC(C)C)CC3)c(C)o2)cc1OC	0	3	1	-3	0
COc1ccc(NC(=O)c2oc3c(c2C)-c2nn(Cc4ccccc4Cl)cc2CC3)cc1OC	0	4	0	-1	1
Fc1ccc(N2CCN(c3ncnc4nc[nH]c34)CC2)cc1	1	-54*	22	-9	2
COc1ccc(OCc2n(CC(=O)OC3CC(C)CCC3C(C)C)c3ccccc3[n+]2C)cc1 (stereo not given)	2	20	-4	-10	34*
O=C(NCCCN1CCN(c2ccc(F)cc2)CC1)Nc1ccc(Cl)cc1	2	-77*	-5	-2	69*
O=C1CC(C(=O)Nc2cccc3ccccc23)C2(CCCC2)O1 (stereo not given)	1	17	0	2	34*
CC1CCN(CCNC(=O)c2ccc3c(=O)n(Cc4ccc(Cl)cc4)c(=S)[nH]c3c2)CC1	1	-51*	-4	1	88*
SMILES	TRHR agonist	D1 antag	TRHR PAM	D1 potentiator	D1 ag
O=C(c1ccccc1Cl)N1CCC(c2nc3ccccc3s2)CC1	1	7	9	0	5
O=C(NCCc1ccc(Cl)cc1Cl)c1cncc(Br)c1	-1	-38*	8	-12	4
Cc1ccc(C(=O)NCCC(=O)N2CCOCC2)cc1	1	-37*	1	-5	1
CCC1(c2ccc(F)cc2)NC(=O)N(CC(=O)c2cc(C)n(C3CC3)c2C)C1=O (stereo not given)	8	-3	-7	-2	41*
Fc1ccc(CNCCCSc2nnnn2-c2ccccc2)cc1	-1	-43*	6	5	161*
C/C(=N\NC(=O)c1cc(C)oc1C)c1ccc2ccccc2c1	0	-42*	3	-1	4
COc1cc([N+](=O)[O-])c(N2CCOCC2)c([N+](=O)[O-])c1OC	-1	-34*	6	-9	9
Cc1ccc(CNC(=O)c2sc3nc(C)cc(C)c3c2-n2cccc2)cc1	1	-3	-7	-1	3
CCc1ccccc1NC(=O)c1cc(S(=O)(=O)N2CCc3ccccc32)cn1C	0	-10	-3	-5	3
Nc1cc2c(cc1C(=O)c1ccccc1)OCCO2	0	11	2	8	0
CC(Nc1nc(N2CCNCC2)nc2ccccc12)c1ccccc1 (stereo not given)	0	-54*	-6	-11	3
N#Cc1cc(N)ccc1Sc1ccccc1	0	-10	0	-4	5
Cc1ccc(NC(=O)COC(=O)c2ccc(S(=O)(=O)N3CCCCC3)cc2)cc1	0	2	-4	-13	3
COCCN=C1N[C@@H](c2ccc(Br)cc2)C(C(=O)OC)=C(C)N1Cc1ccccc1	0	-34*!	20	-4	34*!
Cc1ccc(-n2c(SCc3nc(-c4ccccc4C)no3)nnc2-c2ccncc2)cc1C	-1	-34*	1	-1	13
Cc1ccccc1-c1noc(C(C)NC(=O)c2ccco2)n1 (stereo not given)	0	-40*!	3	0	3
O[C@@H]1[C@@H](O)C=C2CCN3Cc4cc5c(cc4[C@H]1C23)OCO5 (stereo not given in full)	-2	-11	3	-4	0
O=C(NC(=S)Nc1ccc(Oc2ccc(Cl)cc2)cc1)c1ccccc1	1	17	-6	-9	7
Cc1ccc(CN2C(=O)c3ccccc3Sc3ccc(C(=O)NCCCN4CCOCC4)cc32)cc1	9	11	-12	-5	43*!
CC1=C(C(=O)OCC(C)C)C(c2ccccc2Cl)NC(=O)N1C (stereo not given)	-1	-5	-1	/	5
C=C1CCC[C@]2(C)C[C@H]3OC(=O)C(CNC(C)CCCC(C)C)[C@H]3CC12 (stereo not given in full)	0	17	23	-7	15
COc1ccccc1Nc1nc(NCc2ccco2)c2ccccc2n1	-1	-93*	-4	-20	2
